Measurements as given in PubChem BioAssay AID743025 (Vanderbilt Specialized Chemistry Center, 2013).
Activity calls are given as the source filed them.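 How the source made its calls: active means IC50 below 10 µM at human M5 in a calcium flux test, acting as a negative modulator; inactive means the rest.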

molecular target: Muscarinic acetylcholine receptor M5 (Homo sapiens) (UniProt P08912); experiment: M5 muscarinic receptor negative allosteric modulators, cell-based, single concentration, human M5 (AID 743025); details: CHO-K1 hM5, ACh EC80 calcium flux, Fluo-4; at 10 µM; hits give low values
Sequence (P08912 whole entry, looked up): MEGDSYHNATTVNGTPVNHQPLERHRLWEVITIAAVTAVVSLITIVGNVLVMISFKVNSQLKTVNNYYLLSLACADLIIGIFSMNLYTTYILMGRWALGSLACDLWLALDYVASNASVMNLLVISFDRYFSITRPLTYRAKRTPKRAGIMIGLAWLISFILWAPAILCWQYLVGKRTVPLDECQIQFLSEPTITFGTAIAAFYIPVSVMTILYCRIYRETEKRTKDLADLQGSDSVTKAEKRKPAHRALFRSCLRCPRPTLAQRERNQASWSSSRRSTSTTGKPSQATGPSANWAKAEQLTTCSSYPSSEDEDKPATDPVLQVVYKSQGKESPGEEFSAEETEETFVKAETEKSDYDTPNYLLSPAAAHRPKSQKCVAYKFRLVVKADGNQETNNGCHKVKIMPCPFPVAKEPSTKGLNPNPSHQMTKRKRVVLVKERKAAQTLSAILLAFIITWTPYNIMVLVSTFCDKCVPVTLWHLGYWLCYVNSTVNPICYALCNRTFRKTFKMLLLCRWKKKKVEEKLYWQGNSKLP

Activity remaining, active:
O=C(c1cc(Cl)cc(Cl)c1)N1CCN2C(=O)c3ccccc3C12c1ccccc1 (configuration not stated) 5.4%
Cc1cccc(C(=O)N2CCN3C(=O)c4ccccc4C23c2ccccc2)c1 (configuration not stated) 52.7%
Cc1ccc(C23c4ccccc4C(=O)N2CCN3C(=O)c2ccc(SC(F)(F)F)cc2)cc1 (configuration not stated) 10.9%
Cc1ccc(C23c4ccccc4C(=O)N2CCN3C(=O)c2ccccc2)cc1 (configuration not stated) 53.2%
O=C(c1ccc(SC(F)(F)F)cc1)N1CCN2C(=O)c3ccccc3C12c1ccccc1 (configuration not stated) 1.05%
O=C(c1cccc(C(F)(F)F)c1)N1CCN2C(=O)c3ccccc3C12c1ccc(F)cc1 (configuration not stated) 0.24%

Activity remaining, inactive:
Cc1ccc(C(=O)N2CCCN3C(=O)c4ccccc4C23c2ccc(Cl)cc2)cc1 (configuration not stated) 74.8%
Cc1ccc(S(=O)(=O)N2CCN3C(=O)c4ccccc4C32c2ccccc2)cc1 (configuration not stated) 73.4%
COc1ccc(C23c4ccccc4C(=O)N2CCN3C(=O)c2ccccc2)cc1 (configuration not stated) 73%
O=C1CCC2(c3ccccc3)Nc3ccccc3N12 (configuration not stated) 81.8%
O=C(c1cc(F)cc(F)c1)N1CCN2C(=O)c3ccccc3C12c1ccc(F)cc1 (configuration not stated) 69.3%
O=C(c1ccccc1F)N1CCN2C(=O)c3ccccc3C12c1ccccc1 (configuration not stated) 85.8%
O=C(c1ccc(F)c(F)c1)N1CCN2C(=O)c3ccccc3C12c1ccc(F)cc1 (configuration not stated) 64.5%
O=C1c2ccccc2C2(c3ccccc3)NCCN12 (configuration not stated) 89.3%
O=C(c1cc(F)cc(F)c1)N1CCN2C(=O)c3ncccc3C12c1ccccc1 (configuration not stated) 75.2%
O=C1c2ccccc2C2(c3ccccc3)Nc3ccccc3N12 (configuration not stated) 81.8%
Clc1ccc(C2(c3ccccc3)CCCN2)cc1 (configuration not stated) 68.9%
Cc1cccc(C(=O)N2CCCN3C(=O)c4ccccc4C23c2ccc(Cl)cc2)c1 (configuration not stated) 72.9%
COc1cc(C(=O)N2CCN3C(=O)c4ccccc4C23c2ccc(Cl)cc2)cc(OC)c1OC (configuration not stated) 63.4%
O=C(c1cc(F)cc(F)c1)N1CCCN2C(=O)c3ccccc3C12c1ccc(Cl)cc1 (configuration not stated) 76.8%
O=C(c1ccc(Oc2ccccc2)cc1)N1CCN2C(=O)c3ccccc3C12c1ccccc1 (configuration not stated) 75.1%
O=C(c1ccc(-c2ccccc2)cc1)N1CCN2C(=O)c3ccccc3C12c1ccccc1 (configuration not stated) 62.7%
